Assay in all cases: DAPPL (digital affinity profiling via proximity ligation, sequencing); 10 mM Tris-HCl pH 7.5, 50 mM NaCl, 1 mM DTT, 4% glycerol, room temperature, 30 min; GST-TFs on glutathione beads, 16-mer random dsDNA library, 0.1% formaldehyde crosslink after washing; high values mean tight binding
Common to all, as to settings: protein: recombinant; tags: N-terminal GST; dsDNA, one strand shown

The target in assay [1] is T1, FLI1 (Homo sapiens, UniProt Q01543 1-452).
T1 sequence: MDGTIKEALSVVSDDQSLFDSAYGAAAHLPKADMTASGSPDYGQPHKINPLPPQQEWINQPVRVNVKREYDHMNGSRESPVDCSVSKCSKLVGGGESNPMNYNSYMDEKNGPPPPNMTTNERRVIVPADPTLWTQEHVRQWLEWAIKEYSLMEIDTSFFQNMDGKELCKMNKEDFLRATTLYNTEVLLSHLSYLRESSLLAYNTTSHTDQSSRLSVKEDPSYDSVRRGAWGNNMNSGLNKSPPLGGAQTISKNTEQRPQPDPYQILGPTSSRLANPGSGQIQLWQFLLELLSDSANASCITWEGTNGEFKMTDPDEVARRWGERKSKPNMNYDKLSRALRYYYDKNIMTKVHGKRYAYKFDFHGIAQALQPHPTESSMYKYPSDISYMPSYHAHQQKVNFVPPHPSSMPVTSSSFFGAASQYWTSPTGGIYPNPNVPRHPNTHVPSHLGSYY
The gist of the method:
(§1)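 Pools were built from human transcription factors expressed in yeast as GST fusions, captured on glutathione beads and DNA-barcoded, along with a tag-only sample. Incubation with 200 nmole of a 16-mer random double-stranded DNA library lasted 30 min at room temperature in Tris/NaCl/DTT/glycerol buffer, and was followed by washing, 0.1% formaldehyde crosslinking, proximity ligation, PCR amplification and Illumina NextSeq500 sequencing. Binding signal is the quotient of each hexamer's read frequency for a factor and its frequency for the tag-only sample.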

The target in assay [2] is T2, ELK1 (Homo sapiens, UniProt P19419 1-428).
T2 sequence: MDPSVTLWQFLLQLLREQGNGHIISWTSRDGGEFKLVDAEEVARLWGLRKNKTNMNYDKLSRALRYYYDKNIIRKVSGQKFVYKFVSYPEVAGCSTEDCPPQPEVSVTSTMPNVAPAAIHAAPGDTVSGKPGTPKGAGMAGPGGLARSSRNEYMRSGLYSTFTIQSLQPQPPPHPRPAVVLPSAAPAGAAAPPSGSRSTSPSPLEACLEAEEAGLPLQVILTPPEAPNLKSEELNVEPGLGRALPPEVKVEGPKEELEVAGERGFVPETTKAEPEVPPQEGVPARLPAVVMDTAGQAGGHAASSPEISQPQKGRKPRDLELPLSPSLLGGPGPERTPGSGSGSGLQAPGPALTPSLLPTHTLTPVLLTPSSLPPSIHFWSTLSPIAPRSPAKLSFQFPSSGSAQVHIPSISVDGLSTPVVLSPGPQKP
The gist of the method: as §1

The target in assay [3] is T3, GABPA (Homo sapiens, UniProt Q06546 1-454).
T3 sequence: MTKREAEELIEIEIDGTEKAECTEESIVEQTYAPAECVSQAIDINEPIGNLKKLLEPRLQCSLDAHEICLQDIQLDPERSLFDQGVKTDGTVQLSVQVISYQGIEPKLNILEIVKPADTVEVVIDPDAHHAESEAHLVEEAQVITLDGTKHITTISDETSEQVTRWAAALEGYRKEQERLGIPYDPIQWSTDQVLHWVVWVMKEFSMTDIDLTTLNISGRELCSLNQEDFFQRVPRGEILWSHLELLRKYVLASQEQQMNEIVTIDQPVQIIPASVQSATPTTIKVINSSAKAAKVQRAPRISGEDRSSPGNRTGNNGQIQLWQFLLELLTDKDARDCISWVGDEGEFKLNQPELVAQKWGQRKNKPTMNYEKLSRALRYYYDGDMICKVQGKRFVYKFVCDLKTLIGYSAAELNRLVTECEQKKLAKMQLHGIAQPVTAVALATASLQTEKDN
The gist of the method:
as §1

Assay [4] concerns the target T4, ERG (Homo sapiens, UniProt P11308 1-479).
T4 sequence: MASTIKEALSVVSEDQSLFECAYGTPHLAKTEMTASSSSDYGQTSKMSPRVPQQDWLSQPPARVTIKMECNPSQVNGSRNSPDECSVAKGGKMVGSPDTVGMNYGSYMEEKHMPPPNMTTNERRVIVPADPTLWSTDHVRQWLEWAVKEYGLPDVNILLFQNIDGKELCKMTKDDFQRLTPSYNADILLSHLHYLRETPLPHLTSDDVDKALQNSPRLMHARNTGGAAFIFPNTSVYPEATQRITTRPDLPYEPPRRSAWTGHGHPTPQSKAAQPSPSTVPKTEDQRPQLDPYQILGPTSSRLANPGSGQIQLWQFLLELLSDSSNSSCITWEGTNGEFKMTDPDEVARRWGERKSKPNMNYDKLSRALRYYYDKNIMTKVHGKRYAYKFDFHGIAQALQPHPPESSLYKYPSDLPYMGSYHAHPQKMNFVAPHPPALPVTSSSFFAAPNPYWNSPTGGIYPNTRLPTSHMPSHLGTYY
The method in brief: as §1

Assay [5] deals with ELF1 (Homo sapiens, UniProt P32519 1-619). The gist of the method: as §1
Assay [6] concerns the target T5, EHF (Homo sapiens, UniProt Q9NZC4 1-300).
T5 sequence: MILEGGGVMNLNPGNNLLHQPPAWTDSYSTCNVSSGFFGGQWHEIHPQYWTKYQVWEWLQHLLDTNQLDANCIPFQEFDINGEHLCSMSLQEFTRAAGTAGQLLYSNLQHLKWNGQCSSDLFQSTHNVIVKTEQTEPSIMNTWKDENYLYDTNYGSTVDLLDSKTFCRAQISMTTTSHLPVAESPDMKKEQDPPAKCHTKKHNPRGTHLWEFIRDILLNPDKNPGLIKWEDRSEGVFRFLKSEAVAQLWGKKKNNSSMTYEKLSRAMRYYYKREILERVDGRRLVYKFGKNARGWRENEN
The gist of the method: as §1

The target in assay [7] is SPI1 (Homo sapiens, UniProt P17947 1-270). The method in brief: as §1
Assay [8] deals with SPIB (Homo sapiens, UniProt Q01892 1-262). The gist of the method:
as §1

The target in assay [9] is T6, ELK3 (Homo sapiens, UniProt P41970 1-407).
T6 sequence: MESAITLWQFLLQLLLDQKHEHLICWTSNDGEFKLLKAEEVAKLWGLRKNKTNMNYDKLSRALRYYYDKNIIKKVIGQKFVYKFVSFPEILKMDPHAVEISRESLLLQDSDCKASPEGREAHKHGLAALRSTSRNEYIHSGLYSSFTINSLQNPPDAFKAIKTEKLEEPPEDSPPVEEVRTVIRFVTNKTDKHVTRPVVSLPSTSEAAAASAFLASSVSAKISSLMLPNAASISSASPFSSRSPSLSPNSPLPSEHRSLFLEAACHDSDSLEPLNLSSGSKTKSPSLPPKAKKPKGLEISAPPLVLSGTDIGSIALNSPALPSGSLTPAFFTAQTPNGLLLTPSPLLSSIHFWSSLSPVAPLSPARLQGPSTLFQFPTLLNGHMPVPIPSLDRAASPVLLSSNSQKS
The gist of the method: as §1

ELF1, sequence (P32519 whole entry): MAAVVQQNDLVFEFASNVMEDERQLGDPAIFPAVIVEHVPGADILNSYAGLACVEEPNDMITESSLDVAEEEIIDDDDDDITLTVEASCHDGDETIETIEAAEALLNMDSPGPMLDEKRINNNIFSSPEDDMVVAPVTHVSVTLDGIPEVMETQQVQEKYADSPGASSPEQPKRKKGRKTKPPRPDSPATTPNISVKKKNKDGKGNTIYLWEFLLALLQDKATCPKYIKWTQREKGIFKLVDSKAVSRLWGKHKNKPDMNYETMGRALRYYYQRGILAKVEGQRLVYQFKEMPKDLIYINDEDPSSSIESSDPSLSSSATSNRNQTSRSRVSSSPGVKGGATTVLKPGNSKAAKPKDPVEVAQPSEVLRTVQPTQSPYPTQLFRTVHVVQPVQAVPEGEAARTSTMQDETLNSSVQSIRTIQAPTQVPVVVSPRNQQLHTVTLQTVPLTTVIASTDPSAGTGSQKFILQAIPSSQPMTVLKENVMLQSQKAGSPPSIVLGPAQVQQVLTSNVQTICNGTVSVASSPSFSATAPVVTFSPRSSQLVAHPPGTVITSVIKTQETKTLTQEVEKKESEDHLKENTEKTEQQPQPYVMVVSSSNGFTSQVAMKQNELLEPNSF
SPIB, sequence (Q01892 whole entry): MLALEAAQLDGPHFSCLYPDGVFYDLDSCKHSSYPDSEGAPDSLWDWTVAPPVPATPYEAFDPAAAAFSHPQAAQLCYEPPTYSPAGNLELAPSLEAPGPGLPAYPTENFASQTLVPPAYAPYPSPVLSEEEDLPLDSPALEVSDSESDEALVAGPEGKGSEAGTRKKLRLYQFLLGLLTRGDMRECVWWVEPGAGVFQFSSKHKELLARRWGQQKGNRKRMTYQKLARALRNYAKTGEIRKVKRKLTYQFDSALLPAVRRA

For ATGAGC, the binding signal in assay [1] was 1.11 fold enrichment (6-mer frequency, TF over GST control); in assay [2], 1.27 fold enrichment (6-mer frequency, TF over GST control); in assay [3], 1.33 fold enrichment (6-mer frequency, TF over GST control); in assay [4] it was 1.2 fold enrichment (6-mer frequency, TF over GST control); in assay [5], 1.24 fold enrichment (6-mer frequency, TF over GST control); in assay [6], 1.18 fold enrichment (6-mer frequency, TF over GST control). Moreover, the binding signal was 1.13 fold enrichment (6-mer frequency, TF over GST control) in assay [7]; 1.24 fold enrichment (6-mer frequency, TF over GST control) in [8]; 1.19 fold enrichment (6-mer frequency, TF over GST control) in assay [9].
With GTATAT, the binding signal in [1] was 1.13 fold enrichment (6-mer frequency, TF over GST control); in assay [2], 1.22 fold enrichment (6-mer frequency, TF over GST control); in assay [3], 1.13 fold enrichment (6-mer frequency, TF over GST control); in [4] it was 1.09 fold enrichment (6-mer frequency, TF over GST control); in [5], 1.17 fold enrichment (6-mer frequency, TF over GST control); in assay [6] it was 1.2 fold enrichment (6-mer frequency, TF over GST control). Further, the binding signal in assay [7] is 1.13 fold enrichment (6-mer frequency, TF over GST control); in [8], 1.23 fold enrichment (6-mer frequency, TF over GST control); in assay [9], 1.11 fold enrichment (6-mer frequency, TF over GST control).
For the sequence ATTATA, the binding signal was 1.24 fold enrichment (6-mer frequency, TF over GST control) in [1]; 1.32 fold enrichment (6-mer frequency, TF over GST control) in assay [2]; 1.21 fold enrichment (6-mer frequency, TF over GST control) in [3]; 1.25 fold enrichment (6-mer frequency, TF over GST control) in assay [4]; 1.31 fold enrichment (6-mer frequency, TF over GST control) in assay [5]; 1.29 fold enrichment (6-mer frequency, TF over GST control) in [6]. Besides, the binding signal was 1.2 fold enrichment (6-mer frequency, TF over GST control) in assay [7]; 1.37 fold enrichment (6-mer frequency, TF over GST control) in [8]; 1.28 fold enrichment (6-mer frequency, TF over GST control) in assay [9].
For GATGAT, the binding signal was 1.34 fold enrichment (6-mer frequency, TF over GST control) in assay [1]; 1.37 fold enrichment (6-mer frequency, TF over GST control) in assay [2]; 1.35 fold enrichment (6-mer frequency, TF over GST control) in [3]; 1.33 fold enrichment (6-mer frequency, TF over GST control) in assay [4]; 1.32 fold enrichment (6-mer frequency, TF over GST control) in [5]; 1.44 fold enrichment (6-mer frequency, TF over GST control) in [6]. The binding signal in assay [7] is 1.28 fold enrichment (6-mer frequency, TF over GST control); in assay [8] it was 1.33 fold enrichment (6-mer frequency, TF over GST control); in assay [9] it was 1.34 fold enrichment (6-mer frequency, TF over GST control).
Turning to GCTCTC, the binding signal in assay [1] was 1.43 fold enrichment (6-mer frequency, TF over GST control); in assay [2] it was 1.5 fold enrichment (6-mer frequency, TF over GST control); in assay [3] it was 1.53 fold enrichment (6-mer frequency, TF over GST control); in [4] it was 1.42 fold enrichment (6-mer frequency, TF over GST control); in assay [5] it was 1.47 fold enrichment (6-mer frequency, TF over GST control); in assay [6], 1.34 fold enrichment (6-mer frequency, TF over GST control). The binding signal in assay [7] was 1.35 fold enrichment (6-mer frequency, TF over GST control); in [8], 1.29 fold enrichment (6-mer frequency, TF over GST control); in [9], 1.46 fold enrichment (6-mer frequency, TF over GST control).
Take AACTAG: the binding signal in assay [1] was 1.06 fold enrichment (6-mer frequency, TF over GST control); in [2], 1.15 fold enrichment (6-mer frequency, TF over GST control); in assay [3], 1.22 fold enrichment (6-mer frequency, TF over GST control); in [4] it was 1.21 fold enrichment (6-mer frequency, TF over GST control); in [5], 1.16 fold enrichment (6-mer frequency, TF over GST control); in [6] it was 1.12 fold enrichment (6-mer frequency, TF over GST control). Besides, the binding signal in assay [7] was 1.11 fold enrichment (6-mer frequency, TF over GST control); in assay [8], 1.07 fold enrichment (6-mer frequency, TF over GST control); in assay [9] it was 1.11 fold enrichment (6-mer frequency, TF over GST control).
As for ATTTAT, the binding signal in [1] was 1.41 fold enrichment (6-mer frequency, TF over GST control); in assay [2], 1.48 fold enrichment (6-mer frequency, TF over GST control); in assay [3], 1.35 fold enrichment (6-mer frequency, TF over GST control); in assay [4], 1.33 fold enrichment (6-mer frequency, TF over GST control); in [5], 1.32 fold enrichment (6-mer frequency, TF over GST control); in assay [6], 1.45 fold enrichment (6-mer frequency, TF over GST control). Besides, the binding signal in assay [7] was 1.43 fold enrichment (6-mer frequency, TF over GST control); in assay [8], 1.46 fold enrichment (6-mer frequency, TF over GST control); in [9], 1.49 fold enrichment (6-mer frequency, TF over GST control).
As to CCAATC, the binding signal in [1] is 1.21 fold enrichment (6-mer frequency, TF over GST control); in [2], 1.14 fold enrichment (6-mer frequency, TF over GST control); in assay [3], 1.2 fold enrichment (6-mer frequency, TF over GST control); in [4], 1.12 fold enrichment (6-mer frequency, TF over GST control); in assay [5] it was 1.23 fold enrichment (6-mer frequency, TF over GST control); in [6] it was 1 fold enrichment (6-mer frequency, TF over GST control). For the same sequence, the binding signal is 1.14 fold enrichment (6-mer frequency, TF over GST control) in assay [7]; 1.1 fold enrichment (6-mer frequency, TF over GST control) in [8]; 1.22 fold enrichment (6-mer frequency, TF over GST control) in assay [9].

These data come from article PMC7862700, “An all-to-all approach to the identification of sequence-specific readers for epigenetic DNA modifications on cytosine”.
